Among the data in PubChem BioAssay (NCATS) are Potency and max response values, retold here.

Inconclusive results are not listed. Values without a mark were called inactive. Active and inactive are the calls of the source. Calls come from the whole dose curve; as a rule, active = well fitted inhibition curve with a large enough effect; inconclusive = small, poorly fitted or top-dose-only effect; inactive = flat fitted curve, though single readings scatter. Non-standard residues stand in square brackets, D forms with d. Residues, ends and D or L forms follow the SMILES beside them. Orn = NCCC[C@H](N)C(=O)O

One assay has as its system SC27B. As to the kind of experiment: qHTS profiling for inhibitors of Plasmodium falciparum proliferation (AID 504749). Conditions: P. falciparum in erythrocytes, SYBR Green DNA, 72 h; series mostly up to 28.7 µM. In a few lines:
(§1)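 P. falciparum-infected erythrocytes (0.3% parasitemia, 2.5% hematocrit final) were exposed to compounds for 72 h at 37 C in 5% CO2, then lysed with SYBR Green buffer overnight at room temperature; parasite DNA fluorescence was normalized to artemisinin and DMSO controls.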
On the technique in general: Quantitative high-throughput screening tests each substance at several concentrations.

A further assay relates to TAB109. The assay is described as above. As to conditions: P. falciparum in erythrocytes, SYBR Green DNA, 72 h; series mostly up to 28.7 µM. The gist of the method: as §1
Another assay has as its system TAB113. The assay is described as above. As to conditions: P. falciparum in erythrocytes, SYBR Green DNA, 72 h; series mostly up to 28.7 µM. The gist of the method:
as §1

For another assay, the system named is TAB165. The description is as above. Conditions: P. falciparum in erythrocytes, SYBR Green DNA, 72 h; series mostly up to 28.7 µM. In a few lines: as §1
The next assay has as its system KB-3-1. As to the kind of experiment: Cytotoxic Profiling of Annotated Libraries Using Quantitative High-Throughput Screening (AID 1296008). For max response: % is set by controls: 0 for no effect and ±100 for the full control effect. Conditions: Five cell lines viability, CellTiter-Glo ATP luminescence, 48-72 h; max response: stronger effect = lower value. The gist of the method:
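Compounds were pin-transferred onto cells and incubated 48 or 72 hr at 37 degree Celsius, 95% humidity. CellTiter-Glo was added, plates sat 10 min at room temperature, then ATP-coupled luminescence was imaged as the viability read-out.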
For orientation: ATP-based viability assays read luminescence as a measure of living cells.

The next assay deals with W2. Briefly: qHTS profiling for inhibitors of Plasmodium falciparum proliferation (AID 504749). Conditions: P. falciparum in erythrocytes, SYBR Green DNA, 72 h; series mostly up to 28.7 µM. In a few lines: as §1
Note: nearly all actives have a fitted effect of over 60% in size.
Potency is the fitted concentration of half-maximal effect.

For `CCCCC(C)(O)C/C=C/[C@H]1[C@H](O)CC(=O)[C@@H]1CCCCCCC(=O)OC` (stereo partly specified), the Potency result with SC27B, in the assay with TAB109, with TAB113 and in the assay with TAB165 was “inactive” in each case. For the same molecule, in the assay with KB-3-1, the max response was 3.19%.
For the molecule `CC(=O)OCC(=O)[C@@]1(O)CC[C@H]2[C@@H]3C[C@H](C)C4=CC(=O)C=C[C@]4(C)[C@H]3[C@@H](O)C[C@@]21C`, the max response in the assay on KB-3-1 is 15.9%.
Take `COc1ccc(C[C@@H](C)NC[C@H](O)c2ccc(O)c(NC=O)c2)cc1`: in the assay with KB-3-1, the max response is 2.59%.
Same read-out and setting: the figure for `CCOC(=O)O[C@]1(C(=O)COC(=O)CC)CC[C@H]2[C@@H]3CCC4=CC(=O)C=C[C@]4(C)[C@H]3[C@@H](O)C[C@@]21C` is 0.126%.
Consider `CCCCC(=O)OCC(=O)[C@]1(O)Cc2c(O)c3c(c(O)c2[C@@H](O[C@H]2C[C@H](NC(=O)C(F)(F)F)[C@H](O)[C@H](C)O2)C1)C(=O)c1c(OC)cccc1C3=O`, for which the Potency in the assay on KB-3-1 is 8.2 µM (active).
`O=C(O)C1CCCN1` (stereo unspecified): the max response with KB-3-1 is 3.27%.
As for `CC(C)C(=O)OCC(=O)[C@@]12O[C@H](C3CCCCC3)O[C@@H]1C[C@H]1[C@@H]3CCC4=CC(=O)C=C[C@]4(C)[C@H]3[C@@H](O)C[C@@]12C`, in the assay on KB-3-1, the max response was -5.72%.
Same read-out and setting: the figure for `CC(=O)N(CC(C)C(=O)O)c1c(I)cc(I)c(N)c1I` (stereo unspecified) is -8.47%.
For the molecule `CC(C)C[C@@H]1NC(=O)[C@H](CCCN)NC(=O)[C@H](C(C)C)NC(=O)[C@@H]2CCCN2C(=O)[C@@H](Cc2ccccc2)NC(=O)[C@H](CC(C)C)NC(=O)[C@H](CCCN)NC(=O)[C@H](C(C)C)NC(=O)[C@@H]2CCCN2C(=O)[C@@H](Cc2ccccc2)NC1=O` (cyclo(V[Orn]L[dF]PV[Orn]L[dF]P)), the Potency in the assay with KB-3-1 was 0.82 µM (active).
`CC[C@@H](C(=O)[C@@H](C)[C@@H](O)[C@H](C)CCc1ccc(C)c(O)c1C(=O)O)[C@H]1O[C@](CC)([C@H]2CC[C@](O)(CC)[C@H](C)O2)C[C@@H]1C`: the max response with KB-3-1 was 10.1%.
Same read-out and setting: the figure for `C[C@]12C=CC(=O)N[C@@H]1CC[C@@H]1[C@@H]2CC[C@]2(C)[C@@H](C(=O)Nc3cc(C(F)(F)F)ccc3C(F)(F)F)CC[C@@H]12` is 5.03%.
On the same count and under the same terms, under `NCc1ccccc1CC(=O)N[C@@H]1C(=O)N2C(C(=O)O)=C(CSc3nnnn3CC(=O)O)CS[C@H]12` stands -8.7%; under `CO[C@H]1C=CO[C@@]2(C)Oc3c(C)c(O)c4c(O)c(c5c(nc6cc(C)ccn65)c4c3C2=O)NC(=O)/C(C)=C\C=C[C@H](C)[C@H](O)[C@@H](C)[C@@H](O)[C@@H](C)[C@H](OC(C)=O)[C@@H]1C`, 5.41%; under `C=C(NC(=O)C(=C)NC(=O)c1csc(C2=N[C@@H]3c4csc(n4)[C@H]4NC(=O)c5csc(n5)[C@H]([C@](C)(O)[C@@H](C)O)NC(=O)[C@H]5CSC(=N5)C(=CC)NC(=O)C([C@@H](C)O)NC(=O)c5csc(n5)[C@]3(CC2)NC(=O)[C@H](C)NC(=O)C(=C)NC(=O)[C@H](C)NC(=O)C([C@@H](C)CC)NC2C=Cc3c([C@H](C)O)cc(nc3C2O)C(=O)O[C@@H]4C)n1)C(N)=O` (stereo partly specified), -16.7%.
On the same count and under the same terms, under `Cc1cc(CC(C)CC(C)(C)C)n(O)c(=O)c1` (stereo unspecified) (tested in a mixture with another compound) stands 29.3%.
Regarding `CN(C)CC/C=C1/c2ccccc2CSc2ccccc21`, the max response in the assay with KB-3-1 was -13.6%.
Still for that read-out and setting: under `CCC(=O)OCC(=O)[C@@]1(OC(=O)CC)[C@H](C)C[C@H]2[C@H]3[C@H]([C@@H](O)C[C@@]21C)[C@@]1(C)C=CC(=O)C=C1C[C@H]3Cl` stands 31.3%; under `CC(=O)OCC(=O)[C@@]12OC3(CCCC3)O[C@@H]1C[C@H]1[C@@H]3CCC4=CC(=O)C=C[C@]4(C)[C@@]3(F)[C@@H](O)C[C@@]12C`, -4.92%.
The same measure, in the same setting: under `CCCC(=O)Nc1ncnc2c1ncn2[C@@H]1O[C@@H]2COP(=O)(O)O[C@H]2[C@H]1OC(=O)CCC` stands -5.3%; under `CN1CCC(CN2c3ccccc3Sc3ccccc32)C1` (stereo unspecified), -8.09%.
With `CC(C)N=c1cc2n(-c3ccc(Cl)cc3)c3ccccc3nc-2cc1Nc1ccc(Cl)cc1`, the Potency entry in the assay on SC27B, with TAB109, in the assay on TAB113 and in the assay with TAB165 was “inactive” throughout. Also, the max response in the assay on KB-3-1 is 6.76%.
On to `CC(=O)N[C@@H](CC(=O)N[C@@H](CCC(=O)O)C(=O)O)C(=O)O`, for which the max response in the assay with KB-3-1 is -12.8%.
In the case of `Nc1c(Br)cc(Br)cc1CNC1CCC(O)CC1` (stereo unspecified), the Potency entry in the assay on SC27B, in the assay with TAB109, in the assay with TAB113 and in the assay with TAB165 was “inactive” in each case.
In the case of `CC(O)CO` (stereo unspecified), the Potency entry in the assay on SC27B, in the assay on TAB109, in the assay on TAB113, in the assay with TAB165 and in the assay on W2 was “inactive” each time. For the same molecule, in the assay with KB-3-1, the max response was -18.9%.
`CC1=CCC(C(C)(C)O)CC1` (stereo unspecified): the Potency result in the assay on SC27B, in the assay on TAB109, with TAB113, in the assay on TAB165 and with W2 was “inactive” each time. Moreover, the max response in the assay with KB-3-1 was 6.57%.
As to `CN(C)CCCN1c2ccccc2C(C)(C)c2ccccc21`, the Potency with W2 was 4.26 µM (active). Further, the max response in the assay on KB-3-1 was -18.4%.
As to `O=S(=O)(O)c1cc(O)c2c(N=Nc3ccc(Nc4ccccc4)c4c(S(=O)(=O)O)cccc34)cc(S(=O)(=O)O)cc2c1`, the Potency entry in the assay with SC27B was “inactive”.
With `COCC(=O)Nc1cc(Sc2ccccc2)ccc1N=C(NC(=O)OC)NC(=O)OC`, the Potency result in the assay with SC27B, in the assay with TAB109, in the assay on TAB113 and in the assay on TAB165 was “inactive” throughout.
Turning to `O=C1C(=O)c2ncccc2-c2cccnc21`, the Potency in the assay on SC27B was 2.82 µM (active); with TAB109, 1 µM (active); with TAB113, 1.78 µM (active); in the assay on TAB165 it was 0.794 µM (active); in the assay on W2, 1.07 µM (active); in the assay on KB-3-1 it was 4.61 µM (active).
In the case of `CC(C)(C)C(=O)OCOC(=O)[C@@H]1N2C(=O)[C@@H](N=CN3CCCCCC3)[C@H]2SC1(C)C`, the Potency result with SC27B, in the assay with TAB109, in the assay on TAB113 and in the assay on TAB165 was “inactive” each time.
`CCCCCCCCCCCC[n+]1ccc2ccccc2c1`: the Potency in the assay with SC27B is 1.41 µM (active); with TAB109, 0.631 µM (active); in the assay with TAB113, 1 µM (active); in the assay with TAB165 it was 0.891 µM (active); in the assay with W2 it was 0.301 µM (active); with KB-3-1 it was 14.6 µM (active).
In the case of `O=C(COc1ccc(Cl)cc1)OCCNC12CC3CC(CC(C3)C1)C2`, the Potency result with SC27B, in the assay with TAB109, in the assay on TAB113 and in the assay with TAB165 was “inactive” throughout.
In the case of `CC(=O)Oc1cc(C)c(OC(C)=O)c2ccccc12`, the results for the Potency with TAB165 and with W2 were 12.6 µM (active) and 5.36 µM (active), respectively. For the same molecule, in the assay on KB-3-1, the max response is 4.15%.
